Results reported in paper PMC4336329 (PLoS ONE, 2015).
The whole screen tested about 310,000 compounds, of which about 14,000 (4.5%) showed an effect of 50% or more. Effects have a minus sign here. Shown is part of a subset that was picked to be rich in strong results.

Target: human ether-à-go-go-related gene (hERG) potassium channel (human, UniProt Q12809)
Test: primary screen, population patch clamp on CHO cells stably expressing hERG; higher = less effect of the substance
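Also: peak tail current of the secondary pulse compared with the same well before compound.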

human ether-à-go-go-related gene (hERG) potassium channel, sequence (Q12809 whole entry, looked up): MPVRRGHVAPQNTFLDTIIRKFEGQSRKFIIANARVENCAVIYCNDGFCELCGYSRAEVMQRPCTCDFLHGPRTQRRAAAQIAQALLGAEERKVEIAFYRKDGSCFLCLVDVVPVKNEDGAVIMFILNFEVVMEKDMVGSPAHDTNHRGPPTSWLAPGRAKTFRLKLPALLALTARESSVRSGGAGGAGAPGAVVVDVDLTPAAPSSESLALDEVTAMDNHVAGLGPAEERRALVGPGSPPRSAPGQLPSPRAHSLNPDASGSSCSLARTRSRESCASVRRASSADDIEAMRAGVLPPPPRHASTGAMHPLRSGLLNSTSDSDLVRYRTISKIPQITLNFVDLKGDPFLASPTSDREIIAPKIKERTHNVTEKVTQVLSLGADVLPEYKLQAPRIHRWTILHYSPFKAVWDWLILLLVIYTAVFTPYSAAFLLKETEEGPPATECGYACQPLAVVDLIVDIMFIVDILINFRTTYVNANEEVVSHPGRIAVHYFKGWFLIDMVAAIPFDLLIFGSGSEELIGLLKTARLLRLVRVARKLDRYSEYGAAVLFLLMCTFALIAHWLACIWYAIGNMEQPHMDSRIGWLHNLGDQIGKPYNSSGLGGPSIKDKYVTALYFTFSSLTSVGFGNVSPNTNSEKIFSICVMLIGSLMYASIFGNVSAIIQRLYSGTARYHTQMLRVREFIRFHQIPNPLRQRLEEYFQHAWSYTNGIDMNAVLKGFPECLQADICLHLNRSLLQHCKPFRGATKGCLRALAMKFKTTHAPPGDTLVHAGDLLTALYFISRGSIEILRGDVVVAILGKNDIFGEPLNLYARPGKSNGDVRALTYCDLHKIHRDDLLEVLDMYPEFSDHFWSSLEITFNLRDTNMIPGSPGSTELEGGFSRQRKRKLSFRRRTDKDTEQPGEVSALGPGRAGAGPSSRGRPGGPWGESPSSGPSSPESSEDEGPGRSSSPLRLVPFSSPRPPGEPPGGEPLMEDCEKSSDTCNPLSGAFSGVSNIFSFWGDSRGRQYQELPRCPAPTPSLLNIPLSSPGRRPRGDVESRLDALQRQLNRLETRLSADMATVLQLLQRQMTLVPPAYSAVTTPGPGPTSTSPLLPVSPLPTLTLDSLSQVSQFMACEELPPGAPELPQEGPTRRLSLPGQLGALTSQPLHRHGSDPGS

Compound	hERG current change (%, negative = inhibition) at 10uM [%]
Cc1csc(NC(=O)C2CCN(S(=O)(=O)c3ccc4c(c3)oc(=O)n4C)CC2)n1	-11.5
CCN(CC(=O)Nc1ccc(NC(C)=O)cc1)C(=O)C1CCCC1	-13.9
CC(C)Cn1c(N)c(C(=O)COC(=O)c2ccc(F)cc2)c(=O)n(C)c1=O	17.1
CN(CC(=O)Nc1ccc(C#N)cc1)Cc1ccc(Cl)c(Cl)c1	-60.8
COCCCNC(=O)CSc1nc2ccccc2c(=O)n1CCCN1CCCCC1	2.04
CC(C)(C)n1nnnc1C(c1ccc2ncccc2c1)N1CCC(O)CC1 (stereo not shown)	12.4
O=C(c1ccc(-n2cnnn2)cc1)N1CCOCC1	-1.64
N=c1c(C(=O)NCC2CCCO2)cc2c(=O)n3ccccc3nc2n1C1CCCC1 (stereo not shown)	-76.9
O=C(O)C(=O)O.O=C(c1ccccc1)c1ccc(OCC(O)CNCc2ccc(Cl)cc2)cc1 (stereo not shown)	-66.6
O=C(c1coc(=O)c2ccccc12)N1CCN(Cc2ccccc2)CC1	-51.2
C[C@H](NC(=O)N1CCC(Cc2ccccc2)CC1)C(=O)O	15.5
CC1CCN(CCCn2c(=S)[nH]c3ccccc3c2=O)CC1	-56.9
S=C(NCc1ccccc1)N1CCN(Cc2ccc3c(c2)OCO3)CC1	-16.7
Cl.Nc1nc(N2CCN(c3ccccn3)CC2)nc2ccccc12	-68.4
Cc1ccc(C)c(OCCC(=O)OCC(=O)N2CCN(S(=O)(=O)c3ccc(Cl)cc3)CC2)c1	-29.8
CCCNC(=O)Cn1sc2nc(C)cc(C)c2c1=O	-6.1
O=C1CC(C(=O)N2CCc3ccccc32)CN1c1ccccc1 (stereo not shown)	-6.98
CCN1CCCC1CNC(=O)Cn1cnc2sc(C)c(S(=O)(=O)N3CCC(C)CC3)c2c1=O (stereo not shown)	-14.5
COc1ccc(Cn2c(=S)[nH]c3cc(C(=O)NCc4cccnc4)ccc3c2=O)cc1	12.3
COc1ccc(/C=N/Nc2nc3ccccc3[nH]2)cc1OC	-21.8
COc1ccccc1CN1C[C@@H]2C[C@@H](c3ccccc3C)N3CCC[C@@]23C1=O	17.4
O=C1NC2(CCCCCC2)Cc2ccccc21	-21.2
CC(=O)N1CCc2cc(S(=O)(=O)NC(Cc3ccccc3)C(=O)Nc3cc(C)ccn3)ccc21 (stereo not shown)	1.38

Compound	hERG current change (%, negative = inhibition) at 10uM [%]
Cc1ccc(SC(C)C(=O)N2CCC(C(N)=O)CC2)cc1 (stereo not shown)	20.1
CC(=O)Oc1ccc(C2OC(=O)c3ccccc3N2C(C)=O)cc1 (stereo not shown)	1.12
CCn1cc(S(=O)(=O)NC(C)c2cc(OC)ccc2OC)cn1 (stereo not shown)	1.25
COc1ccc(S(=O)(=O)N2CCN(Cc3cc(=O)n4ccccc4n3)CC2)cc1	-31.4
CCOC(=O)C1CCN(CC(=O)c2c(C)[nH]c3ccccc23)CC1	-39.7
COc1ccc2nc(NC(=O)CCc3ccc(OC)c(OC)c3)sc2c1	26.2
COc1ccc(CN2CCC(n3nccc3NC(=O)C3CC3)CC2)c(OC)c1OC	-51.4
N#CCSc1nnc(-c2ccccc2O)n1Cc1ccccc1	5.13
Cc1ccc(C(=O)OCC(=O)N(C)C2CCS(=O)(=O)C2)cc1S(=O)(=O)N1CCCCC1 (stereo not shown)	-16.5
Cc1ccccc1C(=O)Nc1ccnn1C1CCN(C(=O)c2cnsn2)CC1	-30.4
C=CCNC(=O)CSc1n[nH]c(-c2cc(Cl)ccc2OC)n1	8.25
CC(=O)N(C)c1ccc(NC(=O)N2CCOCC2)cc1	4.94
CC(NC(=O)C1CCC(CNC(=O)[C@@H]2Cc3ccccc3CN2)CC1)c1ccccc1 (stereo partly shown)	-4.23
O=C(CN1CCN(C(=O)C2CC2)CC1)Nc1cc(C(F)(F)F)cc(C(F)(F)F)c1	-54.4
Cc1ccc(C2(C(F)(F)F)NC(=O)N3CCCN=C3S2)cc1 (stereo not shown)	16.5
O=C(CN1CCN(C(=O)C2CCC2)CC1)Nc1ccc(F)cc1	-69.9
COC(=O)c1sc(N)c(C(=O)OC)c1CSc1nnnn1C	-12.2
O=C(c1ccco1)N1CCN(C(=O)c2ccccc2[N+](=O)[O-])CC1	22.4
c1ccc2[nH]c(SCc3cscn3)nc2c1	2.76
CC(=O)N1CCN(S(=O)(=O)c2cccc(C(=O)Nc3nccs3)c2)CC1	3.42
COc1ccc2no[n+]([O-])c2c1	28.1
Cc1ccc(OCC(=O)N2CCN(Cc3cccnc3)CC2)cc1.O=C(O)C(=O)O	17.7
COc1ccccc1C(=O)n1nc(-c2ccccc2)nc1N	0.335

Compound	hERG current change (%, negative = inhibition) at 10uM [%]
Cc1ccc2[nH]c(=O)c(CNS(=O)(=O)c3ccccc3)c(-c3ccccc3)c2c1	16.2
COc1cc2[nH]c(=O)n(Cc3ccc(C(=O)N4CCC(N5CCCCC5)CC4)cc3)c(=O)c2cc1OC	12.3
CN(CC(=O)NCCC1=CCCCC1)S(=O)(=O)c1ccc2c(c1)c(=O)n(C)c(=O)n2C	-64.9
N#CC1=C(N)N(c2ccccc2)C(c2cccc([N+](=O)[O-])c2)C1(C#N)C#N (stereo not shown)	-29.6
c1ccc(-c2ncc(CN3CCN(c4ccccn4)CC3)[nH]2)cc1	-14.1
CCOC(=O)c1ccc(P(=O)(c2ccccc2)c2ccccc2)cc1	-18.2
CN(C(=O)COC(=O)C12CC3CC(CC(Cl)(C3)C1)C2)C1(C#N)CCCCC1	-53.5
O=C(CSc1nc(=O)n(CCN2CCOCC2)c2c1CCC2)Nc1ccc(OC(F)(F)F)cc1	-71.8
Clc1nc(CN2CCCCC2)nc2sc3c(c12)CCC3	-33.6
CC(C)(C)c1ccc(OCCOCCn2cnc3ccccc3c2=O)cc1	-36.8
CC(C)Cn1c(N)c(C(=O)COC(=O)c2c(F)cccc2F)c(=O)n(C)c1=O	-16.7
CC(C)n1c(SCC(=O)N2CCCC2)nc2c1c(=O)n(C)c(=O)n2C	-5.03
COc1cc(OC)cc(C(=O)NC(=S)Nc2cc3oc4ccccc4c3cc2OC)c1	18.5
COc1cc(NC(=O)CCc2nnc3ccc(N4CCCC4)nn23)cc(OC)c1OC	6.49
Cl.O=C(NCCCn1ccnc1)c1ccc(S(=O)(=O)N2CCCCCC2)cc1	-7.07
Cc1ccccc1-n1ncc2c1CC(C)(C)CC2NC(=O)CN1CCCC1=O (stereo not shown)	9.7
CC1CCCCC1NC(=O)CSc1nc2ccccc2c(=O)n1Cc1ccco1 (stereo not shown)	13
O=C(CNC(=O)/C(=C\c1ccc(F)cc1)NC(=O)c1ccccc1)OCc1ccccc1	-80.7
O=C(c1ccc2c(c1)OCO2)C1CCCN(Cc2c(F)ccc(F)c2F)C1 (stereo not shown)	-15.8
O=C(Nc1cccc(Cl)c1)NC1CC2CCC1C2 (stereo not shown)	9.69
Cc1oc(-c2cccc(C(F)(F)F)c2)nc1CN1CCC[C@H]1CO	-35
CC(/C=N/NC(=O)c1ccccc1F)=C\c1ccccc1	12.7
CN1C(=O)N(C)C(=O)C2(Cc3cc([N+](=O)[O-])ccc3N(C)C2c2ccccc2)C1=O (stereo not shown)	-17.6

Compound	hERG current change (%, negative = inhibition) at 10uM [%]
O=C(O)c1cccc2c(-c3ccccc3)c(-c3ccccc3)[nH]c12	18.5
CC(C)(C)C1CCC(C(=O)Nc2nccs2)CC1 (stereo not shown)	9.99
Cc1sc(NC(=S)NC(=O)c2ccccc2)c(C#N)c1C	0.195
Cc1ccc2cc(CCNC(=O)c3ccco3)c(=O)[nH]c2c1	-13.6
O=C(CN1CCN(C(=O)c2ccco2)CC1)Nc1ccccc1	-13.9
Cc1ccc(NC(=O)CCCCCN2C(=O)[C@@H]3Cc4ccccc4CN3C2=O)cc1	-12.1
Cc1cccc2cc(CN(CCN3CCOCC3)C(=O)Nc3ccccc3F)c(=O)[nH]c12	-20.6
Cc1ccc(C(C(=O)NC2CCCCC2)N(C(=O)c2csnn2)C2CCCC2)o1 (stereo not shown)	-7.71
Cc1ccc(NC(=O)C2(c3ccccc3)CCOCC2)cc1	9.1
CCCCCCCC1=CC2=CC(=O)C(C)(OC(C)=O)C(=O)C2=CN1CCc1ccccc1 (stereo not shown)	-62.3
Cl.OC(CNC1CCCC1)COc1ccc(F)cc1 (stereo not shown)	5.27
CSCCC(NC(=O)c1cc(S(=O)(=O)N2CCOCC2)ccc1F)c1nc2ccccc2[nH]1 (stereo not shown)	-5.27
C=CCn1c(SC2CCOC2=O)nc2scc(C3CC3)c2c1=O (stereo not shown)	-64.6
CCN(c1ccccc1)S(=O)(=O)c1cccc(C(=O)NCC(c2cccs2)N(C)C)c1 (stereo not shown)	-48.6
COc1ccc(N2CC(C(=O)Nc3ccccc3C(=O)NC3CC3)CC2=O)cc1 (stereo not shown)	-38.8
CN(C(=O)C1CCOC1)c1nnc(-c2cnccn2)s1 (stereo not shown)	11.1
O=C(Nc1ccc([N+](=O)[O-])cc1)C1(c2ccccc2)CCOCC1	-69.1
COc1ccc(NC(=O)CSc2nc(=O)n(CCN3CCOCC3)c3c2CCC3)cc1	0.105
COc1ccc(C(=O)C2CCCN(Cc3cccn3-c3ccc(Cl)cn3)C2)c(OC)c1 (stereo not shown)	-76
CN1CCN(C(=O)CN(Cc2ccccc2)S(C)(=O)=O)CC1	25.7
O=C(O)c1ccc(/C=N/N2CCN(c3ccccc3)CC2)cc1	7.59
N#Cc1ccccc1S(=O)(=O)N1CCN(CC(=O)Nc2ccccc2C(=O)NC2CC2)CC1	-66.5
